Measured values from PubChem BioAssay (NCI).
This is part of a sample that, as a whole, favours compounds with a hit. Of some 83,000 tested, about 20% had one in any assay.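 The endpoint reported here, percent growth, reads 100 for growth as untreated, 0 for no net growth and -100 for all cells dead.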 Unmarked numbers belong to inactive results. Calls of active or inactive are those of the source. The calls were made as follows: active = growth percent below 10; inactive = the rest.

How the values were obtained:
Assay in all cases: NCI-60 one-dose screen, 48 h (100 = growth as untreated, 0 = no growth, -100 = all killed)
Conditions in all cases: 10 µM unless noted
HCT-15 colon = tested on: HCT-15 colon
HT29 colon = tested on: HT29 colon
SNB-75 CNS = tested on: SNB-75 CNS
SNB-19 CNS = tested on: SNB-19 CNS
U251 CNS = tested on: U251 CNS
PC-3 prostate = tested on: PC-3 prostate
SK-MEL-5 melanoma = tested on: SK-MEL-5 melanoma
UACC-62 melanoma = tested on: UACC-62 melanoma
LOX IMVI melanoma = tested on: LOX IMVI melanoma
SK-MEL-28 melanoma = tested on: SK-MEL-28 melanoma

| SMILES | growth (HCT-15 colon) | growth (HT29 colon) | growth (SNB-75 CNS) | growth (SNB-19 CNS) | growth (U251 CNS) | growth (PC-3 prostate) | growth (SK-MEL-5 melanoma) | growth (UACC-62 melanoma) | growth (LOX IMVI melanoma) | growth (SK-MEL-28 melanoma) |
| --- | --- | --- | --- | --- | --- | --- | --- | --- | --- | --- |
| O=C(/C=C/c1cccc(C(F)(F)F)c1)Nc1cccc(C(F)(F)F)c1 | 14.9% | 51.5% | 97.5% | 81.9% | 26.9% | 18.9% | 89.1% | 84.5% | 28.4% |  |
| c1ccc(-c2cn3c(-c4c[nH]c5ccccc45)csc3n2)cc1 | 85.6% | 63% | 80.9% | 59.7% | 61% | 43.2% | 81% | 49.6% | 83.7% |  |
| Fc1ccc2nc(-c3cnn4cccnc34)sc2c1 | 76.9% | 97.9% | 68.5% | 82.1% | 75.8% | 84.3% | 90% | 75.4% | 92.9% |  |
| CCOC(=O)c1c(NCC(=O)Nc2cccc([N+](=O)[O-])c2)sc(C(C)=O)c1C | -6.35% (active) | -35.3% (active) | -0.605% (active) | 9.51% (active) | -13.2% (active) | -14.5% (active) | -82.9% (active) | -19.6% (active) | -38.1% (active) | 2.62% (active) |
| CCOP(=O)(OCC)OC[C@]12CC[C@@H](C)[C@H](C)C1C1=CC[C@@H]3[C@@]4(C)CCCNC(C)(C)[C@@H]4CC[C@@]3(C)[C@]1(C)CC2 (stereo partly drawn) | -8.25% (active) | -30.6% (active) | 66.8% | 17% | -59.1% (active) | 10.9% | -8.29% (active) | -12.6% (active) | -86.3% (active) |  |
| Cc1ccccc1N1CCN(C2=C(Cl)C(=O)c3ncccc3C2=O)CC1 | 4.38% (active) | 94.9% | 82.6% | 74.9% | 71.3% | 66.1% | 88.8% | 66.2% | 1.19% (active) | 35.9% |
| O=C(O)CC1CCN(c2ccc3nnc(Cl)n3n2)CC1 | 98.8% | 101% | 84.7% | 100% | 110% | 104% | 101% | 95.5% | 95.6% | 102% |
| CCN(CC)c1ccc(/C=N/NC(=O)c2ccc(NS(C)(=O)=O)cc2)cc1 | 20.4% | 32.1% | 73.3% | 39.2% | 31.1% | 37.2% | 4.46% (active) | 12.3% | 9.94% (active) |  |
| O=C(N/N=C\c1ccc(F)cc1)c1ccc2nc(-c3ccc(Br)cc3)[nH]c2c1 | 22.2% | -58.9% (active) | 53.7% | 23.2% | -62.1% (active) | 40.4% | 56.3% | 49.2% | -12.3% (active) |  |
| COc1cc(C(=O)c2cc(C(C)=O)c3cccc(C)n23)cc(OC)c1OC | 17.9% | 8.74% (active) | 5.39% (active) | 39.8% | 30.9% | 55.7% | 33.3% | 23.3% | 39.2% |  |
| O=c1nc(Nc2ccc([N+](=O)[O-])cc2O)sc2ccccc12 | 26.6% | 81.7% | -11.7% (active) | 28.7% | 36.8% | 16.5% | 21% | 15.2% |  |  |
| CNc1sc(S(=O)(=O)NC)nc1S(=O)(=O)c1ccc(C)cc1 | 94.2% | 107% | 88.3% | 96% | 95.8% | 96.7% | 98.4% | 91.3% | 96.1% |  |
| FC(F)(F)c1cc(Br)cc(-c2cc(-c3ccc4c(c3)OCCO4)[nH]n2)c1 | 15.7% | 6.74% (active) | 5.38% (active) | 34.3% | 23.1% | 37% | 17.9% | 40.2% | 19% |  |
| CC(C)(C)Nc1nc2c(OCCc3ccccc3)cccn2c1-c1cccc(Oc2ccccc2)c1 | 6.6% (active) | 6.41% (active) | 43.5% | 24.5% | 13.5% | 17.5% | -75% (active) | 15% | 3.93% (active) |  |
| O=C(CSc1nc2ccccc2c(=O)n1-c1ccc(Cl)cc1)N/N=C/c1ccc(Oc2ccc(Cl)cc2)cc1 | 10.4% | 1.76% (active) | 57.9% | 28.5% | -20.5% (active) | 0.803% (active) | 10.9% | 0.427% (active) | -56.3% (active) | 3.17% (active) |
